Structures can show the parent of a compound that is named as a salt. ± gives the standard deviation of the averaged measurements. Over roughly 1,300 compounds, “normalised cell viability” has its median near 1; the lowest 2% begin near 0.14. The list comes from a sample in which the lowest values are over-represented; it also holds similar structures and randomly drawn compounds.
System: V-C8 (BRCA2-deficient hamster cells)
Test: normalised cell viability (fraction of plate median); higher = more viable cells (less toxic)
Settings: 5 µM
Procedure, shortened: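 Hamster V-C8 cells with and without restored BRCA2 were exposed in 96-well plates to library drugs at 5 μM for 3 days (screen 1) or 6 days (screen 2). Cell viability was scored by resazurin assay, then median-plate normalised, averaging triplicate wells.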

Which normalised cell viability (treatment time: 3 days) does the source give for CN(C/C=C/c1ccccc1)Cc1cccc2ccccc12 [Naftifine hydrochloride] here?
Its normalised cell viability is 0.199 ± 0.019.

What about the normalised cell viability (treatment time: 6 days) of the same compound?
Its normalised cell viability is 0.219 ± 0.0077.

How did the normalised cell viability (treatment time: 3 days) turn out when COc1cccc(N(C)C(=S)Oc2ccc3c(c2)CCCC3)n1 [Liranaftate] was run?
Its normalised cell viability is 0.805 ± 0.038.

What about the normalised cell viability (treatment time: 6 days) of the same compound?
Its normalised cell viability is 0.74 ± 0.046.

What does the source list for NCCCC(O)(P(=O)(O)O)P(=O)(O)O [Alendronate sodium]?
normalised cell viability (treatment time: 3 days): 0.709 ± 0.1; normalised cell viability (treatment time: 6 days): 0.515 ± 0.033

Which results are given for CC(=O)O[C@H]1C[C@@H]2CC[C@@H]3[C@H](CC[C@@]4(C)[C@H]3C[C@H]([N+]3(C)CCCCC3)[C@@H]4OC(C)=O)[C@@]2(C)C[C@@H]1N1CCCCC1 [Vecuronium bromide]?
normalised cell viability (treatment time: 3 days): 1.01 ± 0.047; normalised cell viability (treatment time: 6 days): 1.04 ± 0.036

With CC(C)n1c(/C=C/C(O)CC(O)CC(=O)O)c(-c2ccc(F)cc2)c2ccccc21 (stereo not given) [Fluvastatin sodium salt] as the compound, how does the normalised cell viability (treatment time: 3 days) read?
The normalised cell viability was 0.121 ± 0.0047.

What about the normalised cell viability (treatment time: 6 days) of the same compound?
Its normalised cell viability is 0.156 ± 0.004.

With COc1ccc(CN2CCN(C(c3ccc(F)cc3)c3ccc(F)cc3)CC2)c(OC)c1OC [Lomerizine hydrochloride] as the compound, how does the normalised cell viability (treatment time: 3 days) read?
Its normalised cell viability is 0.881 ± 0.042.

What about the normalised cell viability (treatment time: 6 days) of the same compound?
Its normalised cell viability is 0.799 ± 0.035.

Which results are given for Cc1ccc(S(=O)(=O)NC(=O)NN2CC3CCCC3C2)cc1 (stereo not given) [Gliclazide]?
normalised cell viability (treatment time: 3 days): 1.04 ± 0.049; normalised cell viability (treatment time: 6 days): 0.979 ± 0.091

For CCOC(=O)OC(C)OC1=C(C(=O)Nc2ccccn2)N(C)S(=O)(=O)c2ccccc21 (stereo not given) [Ampiroxicam], which normalised cell viability (treatment time: 3 days) is on record?
Its normalised cell viability is 1.03 ± 0.055.

And the normalised cell viability (treatment time: 6 days)?
The normalised cell viability was 1.02 ± 0.041.

With Cc1cc(N)c2ccccc2[n+]1CCCCCCCCCC[n+]1c(C)cc(N)c2ccccc21 [Dequalinium dichloride] as the compound, how does the normalised cell viability (treatment time: 3 days) read?
The normalised cell viability was 0.171 ± 0.0032.

What about the normalised cell viability (treatment time: 6 days) of the same compound?
The normalised cell viability was 0.162 ± 0.013.

With CN(CCCCCCCCCCN(C)C(=O)Oc1cccc([N+](C)(C)C)c1)C(=O)Oc1cccc([N+](C)(C)C)c1 [Demecarium bromide] as the compound, how does the normalised cell viability (treatment time: 3 days) read?
The normalised cell viability was 0.828 ± 0.022.

What about the normalised cell viability (treatment time: 6 days) of the same compound?
Its normalised cell viability is 0.812 ± 0.013.

C[C@H]1NC(=O)NC1=O [Methylhydantoin-5-(D)] was tested. Which normalised cell viability (treatment time: 3 days) did it give?
The normalised cell viability was 0.968 ± 0.032.

And the normalised cell viability (treatment time: 6 days)?
Its normalised cell viability is 0.954 ± 0.077.

How did the normalised cell viability (treatment time: 3 days) turn out when CC(O)(P(=O)(O)O)P(=O)(O)O [Etidronic acid, disodium salt] was run?
The normalised cell viability was 1.03 ± 0.024.

What about the normalised cell viability (treatment time: 6 days) of the same compound?
The normalised cell viability was 1.05 ± 0.046.

Which results are given for C=C1C(=O)O[C@H]2[C@H]1CC/C(C)=C/CC[C@@]1(C)O[C@@H]21 [Parthenolide]?
normalised cell viability (treatment time: 3 days): 0.199 ± 0.017; normalised cell viability (treatment time: 6 days): 0.416 ± 0.11

CN(C)CCOC(c1ccccc1)c1ccccc1.Cn1c(=O)c2[nH]c(Cl)nc2n(C)c1=O [Dimenhydrinate] was tested. Which normalised cell viability (treatment time: 3 days) did it give?
Its normalised cell viability is 1.08 ± 0.086.

And the normalised cell viability (treatment time: 6 days)?
The normalised cell viability was 1.04 ± 0.024.

CCN(CC)CCCC(C)Nc1ccnc2cc(Cl)ccc12 (stereo not given) [Chloroquine diphosphate] was tested. Which normalised cell viability (treatment time: 3 days) did it give?
Its normalised cell viability is 0.756 ± 0.026.

And the normalised cell viability (treatment time: 6 days)?
Its normalised cell viability is 0.76 ± 0.0079.

What does the source list for CN(C)CCOc1ccc(/C(=C(/CCCl)c2ccccc2)c2ccccc2)cc1 [Toremifene]?
normalised cell viability (treatment time: 3 days): 0.716 ± 0.067; normalised cell viability (treatment time: 6 days): 0.875 ± 0.052

Which normalised cell viability (treatment time: 3 days) does the source give for Cc1oncc1C(=O)Nc1ccc(C(F)(F)F)cc1 [Leflunomide] here?
The normalised cell viability was 0.904 ± 0.065.

And the normalised cell viability (treatment time: 6 days)?
The normalised cell viability was 0.959 ± 0.043.

Which results are given for CS(=O)(=O)c1ccc(C2=C(c3ccccc3)C(=O)OC2)cc1 [Rofecoxib]?
normalised cell viability (treatment time: 3 days): 1.02 ± 0.065; normalised cell viability (treatment time: 6 days): 1.02 ± 0.016

OC[C@H]1O[C@@H](Oc2ccc(O)cc2)[C@H](O)[C@@H](O)[C@@H]1O [Arbutin] was tested. Which normalised cell viability (treatment time: 3 days) did it give?
Its normalised cell viability is 1.05 ± 0.026.

And the normalised cell viability (treatment time: 6 days)?
The normalised cell viability was 1.03 ± 0.058.

With Cc1ncc([N+](=O)[O-])n1CCO [Metronidazole] as the compound, how does the normalised cell viability (treatment time: 3 days) read?
The normalised cell viability was 0.914 ± 0.088.

And the normalised cell viability (treatment time: 6 days)?
Its normalised cell viability is 1.04 ± 0.058.

Which normalised cell viability (treatment time: 3 days) does the source give for CC[N+](CC)(CC(=O)Nc1c(C)cccc1C)Cc1ccccc1 [Denatonium benzoate] here?
Its normalised cell viability is 1.01 ± 0.031.

What about the normalised cell viability (treatment time: 6 days) of the same compound?
The normalised cell viability was 1.07 ± 0.019.

For C=CC(N)CCC(=O)O (stereo not given) [Vigabatrin], which normalised cell viability (treatment time: 3 days) is on record?
Its normalised cell viability is 1.04 ± 0.061.

And the normalised cell viability (treatment time: 6 days)?
The normalised cell viability was 1.03 ± 0.042.

Which normalised cell viability (treatment time: 3 days) does the source give for CC(=O)OCC(=O)[C@@]1(OC(C)=O)[C@@H](C)C[C@H]2[C@@H]3C[C@H](F)C4=CC(=O)C=C[C@]4(C)[C@@]3(F)[C@@H](O)C[C@@]21C [Diflorasone Diacetate] here?
Its normalised cell viability is 1.18 ± 0.074.

And the normalised cell viability (treatment time: 6 days)?
The normalised cell viability was 1.02 ± 0.051.

For COC(=O)Nc1nc2ccc(SC(C)C)cc2[nH]1 [Methiazole], which normalised cell viability (treatment time: 3 days) is on record?
Its normalised cell viability is 0.214 ± 0.0082.

And the normalised cell viability (treatment time: 6 days)?
The normalised cell viability was 0.221 ± 0.025.

Which results are given for Clc1ccc(CCC(Cn2ccnc2)Sc2c(Cl)cccc2Cl)cc1 (stereo not given) [Butoconazole nitrate]?
normalised cell viability (treatment time: 3 days): 0.839 ± 0.015; normalised cell viability (treatment time: 6 days): 0.801 ± 0.028

CC(C)c1c(C(=O)Nc2ccccc2)c(-c2ccccc2)c(-c2ccc(F)cc2)n1CC[C@@H](O)C[C@@H](O)CC(=O)O [Atorvastatin] was tested. Which normalised cell viability (treatment time: 3 days) did it give?
Its normalised cell viability is 0.633 ± 0.051.

And the normalised cell viability (treatment time: 6 days)?
Its normalised cell viability is 0.734 ± 0.032.

Which results are given for CCOc1ccc(Cc2nccc3cc(OCC)c(OCC)cc23)cc1OCC [Ethaverine hydrochloride]?
normalised cell viability (treatment time: 3 days): 0.625 ± 0.013; normalised cell viability (treatment time: 6 days): 0.534 ± 0.022

For CO[C@H]1/C=C/O[C@@]2(C)Oc3c(C)c(O)c4c(O)c(c5c(nc6cc(C)ccn65)c4c3C2=O)NC(=O)/C(C)=C\C=C\[C@H](C)[C@H](O)[C@@H](C)[C@@H](O)[C@@H](C)[C@H](OC(C)=O)[C@@H]1C [Rifaximin], which normalised cell viability (treatment time: 3 days) is on record?
The normalised cell viability was 0.964 ± 0.023.

What about the normalised cell viability (treatment time: 6 days) of the same compound?
The normalised cell viability was 0.928 ± 0.017.

How did the normalised cell viability (treatment time: 3 days) turn out when Cc1cn([C@H]2C=C[C@@H](CO)O2)c(=O)[nH]c1=O [Stavudine] was run?
Its normalised cell viability is 1.05 ± 0.077.

And the normalised cell viability (treatment time: 6 days)?
Its normalised cell viability is 1.23 ± 0.35.

For CCN(CC)CCCC(C)Nc1c2ccc(Cl)cc2nc2ccc(OC)cc12 (stereo not given) [Quinacrine dihydrochloride dihydrate], which normalised cell viability (treatment time: 3 days) is on record?
The normalised cell viability was 0.123 ± 0.011.

What about the normalised cell viability (treatment time: 6 days) of the same compound?
The normalised cell viability was 0.108 ± 0.009.

Which normalised cell viability (treatment time: 3 days) does the source give for CCN(CCO)CCCC(C)Nc1ccnc2cc(Cl)ccc12 (stereo not given) [Hydroxychloroquine sulfate] here?
The normalised cell viability was 0.365 ± 0.05.

What about the normalised cell viability (treatment time: 6 days) of the same compound?
Its normalised cell viability is 0.524 ± 0.048.

For CC(C)(C)C(=O)OCOC(=O)[C@@H]1N2C(=O)[C@@H](/N=C/N3CCCCCC3)[C@H]2SC1(C)C [Pivmecillinam hydrochloride], which normalised cell viability (treatment time: 3 days) is on record?
The normalised cell viability was 0.959 ± 0.056.

What about the normalised cell viability (treatment time: 6 days) of the same compound?
The normalised cell viability was 1.01 ± 0.039.

Which results are given for CCN(CC)CCOc1ccc(C(=C(Cl)c2ccccc2)c2ccccc2)cc1 [Clomiphene citrate (Z,E)]?
normalised cell viability (treatment time: 3 days): 0.142 ± 0.002; normalised cell viability (treatment time: 6 days): 0.118 ± 0.011

What does the source list for CC/C(=C(\c1ccccc1)c1ccc(OCCN(C)C)cc1)c1ccccc1 [Tamoxifen citrate]?
normalised cell viability (treatment time: 3 days): 0.837 ± 0.019; normalised cell viability (treatment time: 6 days): 0.767 ± 0.035

For CN1C(C)(C)CCCC1(C)C [Pempidine tartrate], which normalised cell viability (treatment time: 3 days) is on record?
The normalised cell viability was 0.993 ± 0.026.

What about the normalised cell viability (treatment time: 6 days) of the same compound?
The normalised cell viability was 1.048 ± 0.004.

Which normalised cell viability (treatment time: 3 days) does the source give for O=C(Nc1ccc([N+](=O)[O-])cc1Cl)c1cc(Cl)ccc1O [Niclosamide] here?
Its normalised cell viability is 0.124 ± 0.0032.

What about the normalised cell viability (treatment time: 6 days) of the same compound?
The normalised cell viability was 0.0967 ± 0.0062.

How did the normalised cell viability (treatment time: 3 days) turn out when Clc1ccc(C(Cn2ccnc2)OCc2c(Cl)cccc2Cl)c(Cl)c1 (stereo not given) [Isoconazole] was run?
The normalised cell viability was 1.12 ± 0.04.

What about the normalised cell viability (treatment time: 6 days) of the same compound?
The normalised cell viability was 1.09 ± 0.045.

What does the source list for CC(=O)O[C@H]1C(=O)[C@@]2(C)[C@H]([C@H](OC(=O)c3ccccc3)[C@]3(O)C[C@H](OC(=O)[C@H](O)[C@@H](NC(=O)c4ccccc4)c4ccccc4)C(C)=C1C3(C)C)[C@]1(OC(C)=O)CO[C@@H]1C[C@@H]2O [Paclitaxel]?
normalised cell viability (treatment time: 3 days): 0.193 ± 0.01; normalised cell viability (treatment time: 6 days): 0.199 ± 0.0046

Which results are given for O=C1NCCN1CCN1CCC(c2cn(-c3ccc(F)cc3)c3ccc(Cl)cc23)CC1 [Sertindole]?
normalised cell viability (treatment time: 3 days): 0.385 ± 0.019; normalised cell viability (treatment time: 6 days): 0.591 ± 0.069

CNC(=C[N+](=O)[O-])NCCSCc1ccc(CN(C)C)o1 [Ranitidine hydrochloride] was tested. Which normalised cell viability (treatment time: 3 days) did it give?
The normalised cell viability was 1.02 ± 0.13.

What about the normalised cell viability (treatment time: 6 days) of the same compound?
Its normalised cell viability is 1.08 ± 0.045.
